Results taken from PubChem BioAssay (NCATS).
Records with an inconclusive call do not appear. Entries that show only a call come without a potency. Unmarked numbers belong to inactive results. Activity calls are given as the source filed them. Calls come from the whole dose curve; as a rule, active = well fitted cell-killing curve with a large enough effect; inconclusive = small, poorly fitted or top-dose-only effect, or effect the other way; inactive = flat fitted curve, though single readings scatter.

system: CASKI; test: Primary qHTS to identify gynecologic anti-cancer compounds using libraries of approved drugs and bioactive compounds (AID 1345084); settings: Gynecologic cancer cell panel viability, ATPlite luminescence, 48 h; series mostly up to 57.5 µM; note: nearly all actives have a fitted effect of over 55% in size
Outline: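 Luminescence from the ATPlite ATP-monitoring reagent indicates viable cell number; lower signal means cytotoxicity. Cells received compound 16 h after seeding and were exposed for 48 h across five concentrations.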
Potency is the fitted concentration of half-maximal effect.

SMILES | Potency | activity change, negative = cytotoxicity
COc1ccc(-c2nc(-c3ccc(-c4cccc(Cl)c4)o3)[nH]c2-c2ccc(OC)cc2)cc1 | inactive | 
CC(=O)c1c(O)cc(O[C@@H]2O[C@H](CO)[C@@H](O)[C@H](O)[C@H]2O)cc1O | inactive | 
C=C1C(O)C(O)C2(CC3C(C)=CCC4C(C)(CO)CCCC34C)OC2C1O (stereo unspecified) | inactive | 
O=C1NC(Cc2c[nH]c3ccccc23)C(=O)NC1Cc1c[nH]c2ccccc12 (stereo unspecified) | inactive | 
CC1CCC2(C=O)C(CO)=CCCC2C1(C)CC(=O)O (stereo unspecified) | inactive | 
COc1cc(C)c(C(=O)O[C@H]2[C@@H](OC(C)=O)[C@H](n3ccc(=O)[nH]c3=O)O[C@@H]2CO)c(OC)c1 | inactive | 
COC(=O)C1=CO[C@@H](O[C@@H]2O[C@H](CO)[C@@H](O)[C@H](O)[C@H]2O)[C@@H]2[C@@](C)(O)[C@@H](OC(=O)/C=C/c3ccc(O)cc3)C[C@]12O | inactive | 
C[C@@H]([C@@H](O)c1ccc(O)cc1)N1CCC(O)(c2ccccc2)CC1 | inactive | 
N#C[C@@H]1C[C@H](F)CN1C(=O)CNC1[C@H]2CN(C(=O)c3ccc(F)cc3)C[C@@H]12 (stereo partly specified) | inactive | 
C=C1CCC2C(C)(C(=O)OC)CCCC2(C)C1CCC(C)CC(=O)O (stereo unspecified) | inactive | 
C[C@@H]1C(=O)O[C@H]2C[C@]34[C@H]5C[C@@H](C(C)(C)C)[C@]36[C@@H](OC(=O)[C@H]6O)O[C@]4(C(=O)O5)[C@]21O | inactive | 
COC(=O)C1=COC(O[C@@H]2O[C@H](CO)[C@@H](O)[C@H](O)[C@H]2O)[C@H]2[C@@H]1[C@H](OC(=O)CCc1ccc(O)cc1)C[C@]2(C)O (stereo partly specified) | inactive | 
CC(=O)OC[C@H]1O[C@H](O[C@]2(CO)O[C@H](CO)[C@@H](OC(=O)/C=C/c3ccccc3)[C@@H]2O)[C@H](O)[C@@H](O)[C@@H]1O | inactive | 
C=C(C)C1CC[C@]2(C(=O)O)CC[C@]3(C(=O)O)[C@H](CCC4[C@@]5(C)CC[C@H](O)C(C)(C)C5CC[C@]43C)C12 (stereo partly specified) | inactive | 
COc1cc(/C=C/C(=O)O[C@H]2[C@H](O)[C@@H](CO)O[C@@]2(CO)O[C@H]2O[C@H](CO)[C@@H](O)[C@H](O)[C@H]2O)ccc1O | inactive | 
CC1(C(=O)O)CCCC2(C)C3CCC4CC3(CCC12)CC4=O (stereo unspecified) | inactive | 

SMILES | Potency | activity change, negative = cytotoxicity
C/C=C/C(O)C1OC(=O)CC1Nc1ccc(C(=O)O)cc1 (stereo unspecified) | inactive | 
C=C(CO[C@@H]1O[C@H](CO[C@@H]2OC[C@](O)(CO)[C@H]2O)[C@@H](O)[C@H](O)[C@H]1O)C1Cc2cc(C(C)=O)ccc2O1 (stereo partly specified) | inactive | 
COc1ccc([C@@]2(O)c3c(ccc4c3OC(C)(CCC=C(C)C)C=C4)NC(=O)[C@@H]2OC)cc1 (stereo partly specified) | inactive | 
C=C1C[C@]23C[C@H]1[C@@H](O)C[C@H]2[C@@]12C=C[C@H](O)[C@@](C)(C(=O)O1)[C@H]2[C@@H]3C(=O)O | inactive | 
C=C1C(=O)O[C@@H]2C[C@H](C)[C@@]3(O)C=C(C(C)=O)[C@]4(CC3C[C@H]12)C(=O)O[C@H]1C[C@@H](C)C(CCC(C)=O)=CC[C@H]14 (stereo partly specified) | inactive | 
CCC(C)C(=O)OC1CC(C)C=C2C=CC(C)C(CCC(O)CC(O)CC(=O)O)C21 (stereo unspecified) | inactive | 
OC[C@H]1O[C@@H](OCCc2ccccc2)[C@H](O[C@@H]2OC[C@](O)(CO)[C@H]2O)[C@@H](O)[C@@H]1O | inactive | 
CC1=C(C(=O)O)/C(=C\CO[C@@H]2O[C@H](CO)[C@@H](O)[C@H](O)[C@H]2O)C(OC(=O)/C=C\c2ccc(O)cc2)C1 (stereo partly specified) | inactive | 
CC1(C)CCCC2(C)C1C(O)C=C(CO)C2(O)CO (stereo unspecified) | inactive | 
C/C=C(\C)C(=O)OCC1OC(OC2OC(COC(=O)/C(C)=C/C)C(OC3OC(CO)C(OC(=O)/C(C)=C/C)C(OC(=O)/C(C)=C/C)C3O)C(O)C2O)C(O)C(O)C1OC1OC(CO)C(OC(=O)/C(C)=C/C)C(OC(=O)/C(C)=C/C)C1O (stereo unspecified) |  | 2.92% [at 11.6 µM]
COc1c2c(c(C)c3c1C(=O)OC3)O[C@@]1(C)CCC3(C(C)(C)O)OC(=O)CC[C@]3(C)[C@H]1C2 (stereo partly specified) | inactive | 
COc1ccc(C[C@H](N)C(=O)N[C@@H]2[C@H](O)[C@H](n3cnc4c(N(C)C)ncnc43)O[C@@H]2CO)cc1 | 2240 nM (active) | 
OC1CCC(Nc2ncc3nc(Nc4c(F)cc(F)cc4F)n([C@H]4CCOC4)c3n2)CC1 (stereo partly specified) | inactive | 
Cn1cc(-c2ccc3nnc(Sc4ccc5nn(C)cc5c4)n3n2)cn1 | inactive | 
COc1cc(N)c(Cl)cc1C(=O)NC[C@@H]1CCN2CCC[C@@H]12 | inactive | 
